Data as given in the supplement of paper PMC10849652.
The full data set covers some 7,900 targets. This sample favours those with a hit. About 0.6% of all pairs of compound and target were hits.

Key:
Assay in all cases: log2 fold change, soluble protein after heating vs DMSO (PISA); higher = thermal stabilisation; K562 cells, 10 uM, 30 min; active = over 0.2 and 3.5 SD of the protein, either way, in both replicates (recomputed)
[1] = compound: C1=CC=C(C=C1)[C@H](COC2=CC3=C(C=C2)NC(=O)N3)NC(=O)C4=CC=CN(C4=O)CC5=CC(=C(C=C5)F)F
Outline: (§1)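 Soluble protein was defined as the supernatant after 21,000xg for 90 min. It came from K562 cells at 2×10^6 cells/mL given 10 μM compound for 30 min, heated in aliquots for 3 min across 48°C-58°C, pooled, and extracted in PBS with 0.5% NP-40 at 4°C, and was quantified by TMTpro 16plex LC-MS/MS with equalised channel sums. Thermal stability against control samples, from duplicates, is reported as log2 fold change.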

[2] = compound: CC1=C(SC2=C1C(=N[C@H](C3=NN=C(N32)C)CC(=O)N)C4=CC=C(C=C4)Cl)C
Outline: as §1

[3] = compound: CC1=C2C(=CC=C1)N=C(N(C2=O)C3=CC=CC=C3C)CN4C=NC5=C(N=CN=C54)N
Outline: as §1

[4] = compound: Cc1sc2c(c1C)C(c1ccc(Cl)cc1)=N[C@@H](CC(=O)OC(C)(C)C)c1nnc(C)n1-2
Outline: as §1

[5] = compound: c1ccc([C@@H]2C[C@H]2NC2CCNCC2)cc1
Outline: as §1

Measured: log2 fold change

MMS19 isoform 8 (UniProt Q96T76)
inactive: [1] -0.034 | [2] -0.001 | [3] 0.133 | [4] 0.002 | [5] -0.003

MTHFD1, A0A384N5Y3
inactive: [1] -0.063 | [2] 0.138 | [3] -0.022 | [4] -0.002 | [5] -0.113

NME2P1 (UniProt O60361)
UniProt O60361, sequence (O60361 whole entry, looked up): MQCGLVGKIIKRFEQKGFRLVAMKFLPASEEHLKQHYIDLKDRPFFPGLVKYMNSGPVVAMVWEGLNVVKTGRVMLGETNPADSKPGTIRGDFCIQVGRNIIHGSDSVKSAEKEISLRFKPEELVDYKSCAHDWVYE
inactive: [1] -0.171 | [2] 0.079 | [3] 0.063 | [4] 0.082 | [5] -0.004

NKAP (UniProt Q8N5F7)
inactive: [1] -0.013 | [2] 0.148 | [3] 0.049 | [4] 0.078 | [5] 0.171

MORC3 (UniProt Q14149)
inactive: [1] -0.043 | [2] 0.014 | [3] 0.132 | [4] 0.017 | [5] 0.062

MYLK (UniProt Q15746)
UniProt Q15746, sequence (Q15746 whole entry, looked up): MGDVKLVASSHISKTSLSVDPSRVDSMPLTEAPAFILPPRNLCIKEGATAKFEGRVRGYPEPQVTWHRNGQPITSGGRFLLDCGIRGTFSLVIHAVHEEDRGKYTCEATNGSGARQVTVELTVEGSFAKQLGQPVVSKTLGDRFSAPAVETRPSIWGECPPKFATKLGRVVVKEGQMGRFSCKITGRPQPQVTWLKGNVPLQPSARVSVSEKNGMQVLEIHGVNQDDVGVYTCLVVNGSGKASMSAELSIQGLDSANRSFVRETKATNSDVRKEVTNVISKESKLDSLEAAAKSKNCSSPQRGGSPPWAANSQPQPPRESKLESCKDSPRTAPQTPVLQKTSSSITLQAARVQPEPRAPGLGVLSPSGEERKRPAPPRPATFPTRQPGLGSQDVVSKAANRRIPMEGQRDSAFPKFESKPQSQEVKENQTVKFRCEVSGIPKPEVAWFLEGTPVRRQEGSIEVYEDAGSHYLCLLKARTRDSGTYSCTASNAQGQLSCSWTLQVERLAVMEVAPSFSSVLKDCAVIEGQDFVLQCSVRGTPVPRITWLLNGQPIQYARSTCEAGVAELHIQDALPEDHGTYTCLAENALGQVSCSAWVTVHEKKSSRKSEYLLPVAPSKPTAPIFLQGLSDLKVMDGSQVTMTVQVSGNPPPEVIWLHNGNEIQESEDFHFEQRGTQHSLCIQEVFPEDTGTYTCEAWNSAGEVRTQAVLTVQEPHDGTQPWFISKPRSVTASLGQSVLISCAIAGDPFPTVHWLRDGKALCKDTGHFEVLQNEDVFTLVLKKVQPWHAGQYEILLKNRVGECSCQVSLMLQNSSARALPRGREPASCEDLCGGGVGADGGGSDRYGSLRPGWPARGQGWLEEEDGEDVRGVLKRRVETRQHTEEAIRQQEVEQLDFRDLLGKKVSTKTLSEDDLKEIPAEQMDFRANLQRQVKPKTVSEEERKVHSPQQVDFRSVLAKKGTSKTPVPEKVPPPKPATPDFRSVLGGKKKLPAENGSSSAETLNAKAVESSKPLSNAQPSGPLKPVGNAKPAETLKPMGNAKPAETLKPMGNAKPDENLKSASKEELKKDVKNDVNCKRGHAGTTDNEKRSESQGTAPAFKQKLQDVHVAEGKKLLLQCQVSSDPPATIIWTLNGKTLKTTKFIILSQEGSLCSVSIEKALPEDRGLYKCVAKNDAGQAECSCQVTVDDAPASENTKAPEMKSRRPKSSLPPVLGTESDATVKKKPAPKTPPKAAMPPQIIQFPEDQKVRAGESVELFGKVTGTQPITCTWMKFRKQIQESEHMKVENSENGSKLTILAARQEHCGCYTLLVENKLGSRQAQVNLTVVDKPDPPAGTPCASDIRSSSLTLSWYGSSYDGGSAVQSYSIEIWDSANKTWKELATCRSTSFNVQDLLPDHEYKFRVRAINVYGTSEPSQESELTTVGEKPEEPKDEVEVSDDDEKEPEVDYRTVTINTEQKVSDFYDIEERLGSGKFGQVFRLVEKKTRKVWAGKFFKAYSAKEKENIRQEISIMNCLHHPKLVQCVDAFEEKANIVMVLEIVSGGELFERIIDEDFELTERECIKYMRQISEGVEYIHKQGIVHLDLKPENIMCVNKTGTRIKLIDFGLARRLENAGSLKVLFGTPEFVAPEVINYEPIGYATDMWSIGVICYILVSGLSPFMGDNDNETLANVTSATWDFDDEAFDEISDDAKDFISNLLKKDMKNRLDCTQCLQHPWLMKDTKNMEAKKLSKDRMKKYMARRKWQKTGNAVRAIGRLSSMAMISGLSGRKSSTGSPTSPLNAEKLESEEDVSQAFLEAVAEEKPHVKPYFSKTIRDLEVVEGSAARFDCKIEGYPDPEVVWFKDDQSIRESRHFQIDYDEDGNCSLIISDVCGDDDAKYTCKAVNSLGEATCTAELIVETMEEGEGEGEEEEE
inactive: [1] -0.08 | [2] -0.053 | [3] 0.096 | [4] 0.118 | [5] -0.21

OPA1 isoform 2 (UniProt O60313)
inactive: [1] -0.054 | [2] 0.028 | [3] 0.021 | [4] -0.03 | [5] -0.037

MRPS24 (UniProt Q96EL2)
inactive: [1] -0.016 | [2] -0.026 | [3] -0.026 | [4] 0.148 | [5] 0.037

MMADHC (UniProt Q9H3L0)
inactive: [1] 0.056 | [2] -0.155 | [3] 0.057 | [4] 0.088 | [5] 0.077

NELFB isoform 2 (UniProt Q8WX92)
UniProt Q8WX92, sequence (Q8WX92 whole entry, looked up): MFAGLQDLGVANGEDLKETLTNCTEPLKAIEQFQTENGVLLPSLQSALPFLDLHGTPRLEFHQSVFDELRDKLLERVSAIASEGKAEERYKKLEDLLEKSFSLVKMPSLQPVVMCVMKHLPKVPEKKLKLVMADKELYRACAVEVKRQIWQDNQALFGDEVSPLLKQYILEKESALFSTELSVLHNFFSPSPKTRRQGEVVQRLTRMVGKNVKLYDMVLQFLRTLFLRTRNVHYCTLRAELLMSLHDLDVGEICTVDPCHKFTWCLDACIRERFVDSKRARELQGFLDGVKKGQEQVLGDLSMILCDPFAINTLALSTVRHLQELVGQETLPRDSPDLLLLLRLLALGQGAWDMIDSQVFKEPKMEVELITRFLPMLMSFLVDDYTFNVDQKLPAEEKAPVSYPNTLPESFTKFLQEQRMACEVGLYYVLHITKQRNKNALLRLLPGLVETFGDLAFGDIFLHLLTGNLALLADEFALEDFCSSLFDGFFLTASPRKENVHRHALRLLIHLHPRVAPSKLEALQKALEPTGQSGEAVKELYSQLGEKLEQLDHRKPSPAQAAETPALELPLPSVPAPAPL
inactive: [1] -0.098 | [2] 0.12 | [3] 0.123 | [4] -0.05 | [5] -0.023

PAFAH1B3 (UniProt Q15102)
UniProt Q15102, sequence (Q15102 whole entry, looked up): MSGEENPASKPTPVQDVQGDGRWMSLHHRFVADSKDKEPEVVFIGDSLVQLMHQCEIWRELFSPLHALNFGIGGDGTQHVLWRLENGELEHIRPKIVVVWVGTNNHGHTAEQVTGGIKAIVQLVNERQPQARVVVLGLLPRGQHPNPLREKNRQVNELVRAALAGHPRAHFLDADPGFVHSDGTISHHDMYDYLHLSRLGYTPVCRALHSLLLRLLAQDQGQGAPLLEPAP
inactive: [1] -0.076 | [2] 0.139 | [3] 0.128 | [4] -0.132 | [5] -0.096

NDUFB7 (UniProt P17568)
UniProt P17568, sequence (P17568 whole entry, looked up): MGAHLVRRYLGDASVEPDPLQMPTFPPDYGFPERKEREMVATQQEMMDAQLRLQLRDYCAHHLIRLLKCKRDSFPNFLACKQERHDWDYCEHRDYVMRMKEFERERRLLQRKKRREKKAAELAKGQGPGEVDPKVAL
inactive: [1] -0.032 | [2] -0.01 | [3] -0.004 | [4] -0.015 | [5] 0.03

MSTO1 (UniProt Q9BUK6)
UniProt Q9BUK6, sequence (Q9BUK6 whole entry, looked up): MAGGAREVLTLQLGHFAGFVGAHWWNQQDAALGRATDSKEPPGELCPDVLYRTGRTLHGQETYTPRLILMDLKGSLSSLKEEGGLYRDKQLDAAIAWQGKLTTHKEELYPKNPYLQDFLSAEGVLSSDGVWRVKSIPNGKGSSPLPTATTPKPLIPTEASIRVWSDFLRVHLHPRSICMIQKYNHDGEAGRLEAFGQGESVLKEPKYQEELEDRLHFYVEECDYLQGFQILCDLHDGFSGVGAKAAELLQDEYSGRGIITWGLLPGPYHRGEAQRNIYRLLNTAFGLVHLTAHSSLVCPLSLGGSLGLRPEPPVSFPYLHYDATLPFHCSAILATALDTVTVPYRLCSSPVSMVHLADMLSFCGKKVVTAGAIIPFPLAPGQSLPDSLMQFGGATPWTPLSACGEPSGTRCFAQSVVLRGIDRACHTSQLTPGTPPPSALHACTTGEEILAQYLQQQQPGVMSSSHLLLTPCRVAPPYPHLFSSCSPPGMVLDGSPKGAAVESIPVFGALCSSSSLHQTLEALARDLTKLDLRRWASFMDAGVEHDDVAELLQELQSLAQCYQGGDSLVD
inactive: [1] -0.041 | [2] 0.046 | [3] 0.002 | [4] -0.005 | [5] -0.071

NME7 (UniProt Q9Y5B8)
inactive: [1] -0.112 | [2] 0.098 | [3] 0.175 | [4] 0.096 | [5] -0.038

OGFOD1 (UniProt Q8N543)
inactive: [1] -0.02 | [2] 0.047 | [3] 0.041 | [4] -0.015 | [5] -0.007

NUP85 (UniProt Q9BW27)
UniProt Q9BW27, sequence (Q9BW27 whole entry, looked up): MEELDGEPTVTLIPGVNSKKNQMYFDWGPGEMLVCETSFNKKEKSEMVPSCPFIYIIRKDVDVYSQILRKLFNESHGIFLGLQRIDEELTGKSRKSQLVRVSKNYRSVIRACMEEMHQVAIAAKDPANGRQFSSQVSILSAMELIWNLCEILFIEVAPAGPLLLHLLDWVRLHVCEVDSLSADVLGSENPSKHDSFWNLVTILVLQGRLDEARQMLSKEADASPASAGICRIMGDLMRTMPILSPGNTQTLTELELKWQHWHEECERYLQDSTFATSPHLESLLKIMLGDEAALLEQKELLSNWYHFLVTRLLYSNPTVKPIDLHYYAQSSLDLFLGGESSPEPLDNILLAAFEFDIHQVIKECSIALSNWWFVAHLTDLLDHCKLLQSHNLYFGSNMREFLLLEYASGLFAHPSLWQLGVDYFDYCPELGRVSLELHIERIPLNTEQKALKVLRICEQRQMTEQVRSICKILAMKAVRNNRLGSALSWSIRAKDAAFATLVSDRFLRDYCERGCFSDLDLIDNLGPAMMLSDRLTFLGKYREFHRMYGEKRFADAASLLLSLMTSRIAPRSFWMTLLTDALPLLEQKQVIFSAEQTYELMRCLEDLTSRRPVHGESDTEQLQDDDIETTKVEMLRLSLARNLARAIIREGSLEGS
inactive: [1] -0.009 | [2] -0.018 | [3] 0.042 | [4] -0.004 | [5] 0.019

NFYB (UniProt P25208)
inactive: [1] -0.015 | [2] -0.119 | [3] -0.165 | [4] -0.048 | [5] 0.057

NOSIP (UniProt Q9Y314)
inactive: [1] 0.056 | [2] 0.043 | [3] 0.179 | [4] -0.043 | [5] 0.016

MKNK1 (UniProt Q9BUB5)
inactive: [1] -0.056 | [2] 0.039 | [3] 0.065 | [4] 0.03 | [5] -0.009

MON1B (UniProt Q7L1V2)
UniProt Q7L1V2, sequence (Q7L1V2 whole entry, looked up): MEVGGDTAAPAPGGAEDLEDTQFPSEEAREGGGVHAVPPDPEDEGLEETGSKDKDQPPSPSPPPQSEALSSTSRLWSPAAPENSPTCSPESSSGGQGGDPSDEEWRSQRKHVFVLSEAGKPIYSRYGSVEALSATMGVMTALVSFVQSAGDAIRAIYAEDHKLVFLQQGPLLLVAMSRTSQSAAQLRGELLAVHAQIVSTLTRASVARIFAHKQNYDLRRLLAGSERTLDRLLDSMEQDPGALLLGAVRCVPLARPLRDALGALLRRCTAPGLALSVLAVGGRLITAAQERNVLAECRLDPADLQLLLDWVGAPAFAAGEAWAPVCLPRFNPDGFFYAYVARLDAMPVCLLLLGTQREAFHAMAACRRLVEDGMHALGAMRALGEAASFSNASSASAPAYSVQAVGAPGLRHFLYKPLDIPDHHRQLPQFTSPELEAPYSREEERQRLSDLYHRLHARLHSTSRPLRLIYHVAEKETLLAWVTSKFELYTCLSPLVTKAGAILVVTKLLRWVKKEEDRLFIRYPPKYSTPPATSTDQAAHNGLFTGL
inactive: [1] -0.032 | [2] 0.044 | [3] 0.056 | [4] -0.008 | [5] -0.064

NDFIP1 (UniProt Q9BT67)
inactive: [1] 0.035 | [2] -0.162 | [3] -0.076 | [4] -0.111 | [5] 0.052

NASP (UniProt P49321)
inactive: [1] -0.009 | [2] 0.049 | [3] 0.054 | [4] -0.022 | [5] 0.013

MND1 (UniProt Q9BWT6)
UniProt Q9BWT6, sequence (Q9BWT6 whole entry, looked up): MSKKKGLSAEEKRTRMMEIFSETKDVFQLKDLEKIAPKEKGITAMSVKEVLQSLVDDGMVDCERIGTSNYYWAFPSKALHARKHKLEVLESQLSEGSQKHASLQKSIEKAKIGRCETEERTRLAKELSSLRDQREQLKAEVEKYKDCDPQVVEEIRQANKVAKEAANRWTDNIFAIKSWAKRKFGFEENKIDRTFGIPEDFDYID
inactive: [1] 0.009 | [2] 0.012 | [3] 0.081 | [4] 0.088 | [5] 0.102

NMT2 (UniProt O60551)
inactive: [1] -0.045 | [2] 0.053 | [3] 0.092 | [4] 0.026 | [5] -0.107
